In PubChem BioAssay:
Calls of active or inactive are those of the source.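 The calls were made as follows, unless noted: active = normalized viability below 100% at a tested concentration; inactive = the rest.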

Assays:
[1] = drug combination growth inhibition, ovarian cancer – cell-based, oncology-focused library, rucaparib conditional, profiling panel (AID 1508598); conditions: patient-derived ovarian cancer cells, CellTiter-Glo viability, 144 h, active compounds read low
[2] = target: NAD(+) hydrolase SARM1 (Homo sapiens) (UniProt Q6SZW1); assay: blocking NAD cleavage by SARM1 SAM-TIR – cell lysate, NAD-Glo luminescence (AID 1508614;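 active = compound whose remaining NAD level is above about 45 nM, limit read from the data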;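 also: higher remaining NAD means stronger inhibition of SARM1 NADase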); conditions: SAM-TIR HEK293T lysate NADase, at 1 µM, active compounds read high
[3] = target: Mitogen-activated protein kinase 7 (Homo sapiens) (UniProt Q13164); assay: Gal4-ERK5 driven luciferase induction – cell-based, HTS, primary screen (AID 1508626;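 active = luciferase signal above three times the same-plate solvent-only control wells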;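 also: luciferase driven by Gal4-ERK5 fusion binding five Gal4 sites before minimal TATA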); conditions: HeLa Gal4-ERK5 transactivation, 18 h, at 5 µM, active compounds read high
Mitogen-activated protein kinase 7 (Homo sapiens), sequence (Q13164 whole entry, looked up, the tested form may be a part): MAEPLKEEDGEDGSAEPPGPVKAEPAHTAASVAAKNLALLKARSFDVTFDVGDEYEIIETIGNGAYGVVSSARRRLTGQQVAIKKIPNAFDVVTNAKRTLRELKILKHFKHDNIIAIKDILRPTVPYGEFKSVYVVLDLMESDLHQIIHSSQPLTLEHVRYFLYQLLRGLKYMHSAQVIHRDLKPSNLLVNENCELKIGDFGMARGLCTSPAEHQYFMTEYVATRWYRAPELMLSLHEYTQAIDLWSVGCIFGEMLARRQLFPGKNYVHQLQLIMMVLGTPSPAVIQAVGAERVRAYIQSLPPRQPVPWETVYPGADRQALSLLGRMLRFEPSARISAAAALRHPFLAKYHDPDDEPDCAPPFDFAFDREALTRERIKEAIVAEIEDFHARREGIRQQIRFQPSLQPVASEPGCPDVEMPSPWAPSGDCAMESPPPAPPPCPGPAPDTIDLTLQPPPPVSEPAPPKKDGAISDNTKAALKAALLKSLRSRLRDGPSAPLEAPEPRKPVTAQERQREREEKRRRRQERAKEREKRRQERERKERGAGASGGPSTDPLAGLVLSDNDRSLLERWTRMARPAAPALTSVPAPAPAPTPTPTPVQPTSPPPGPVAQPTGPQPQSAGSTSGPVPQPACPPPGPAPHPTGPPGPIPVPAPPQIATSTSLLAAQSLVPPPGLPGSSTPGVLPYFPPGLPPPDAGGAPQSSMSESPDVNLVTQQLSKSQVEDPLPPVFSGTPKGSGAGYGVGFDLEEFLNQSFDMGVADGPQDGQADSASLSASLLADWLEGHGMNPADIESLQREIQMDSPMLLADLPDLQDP

NAD(+) hydrolase SARM1 (Homo sapiens), sequence (Q6SZW1 whole entry, looked up, the tested form may be a part): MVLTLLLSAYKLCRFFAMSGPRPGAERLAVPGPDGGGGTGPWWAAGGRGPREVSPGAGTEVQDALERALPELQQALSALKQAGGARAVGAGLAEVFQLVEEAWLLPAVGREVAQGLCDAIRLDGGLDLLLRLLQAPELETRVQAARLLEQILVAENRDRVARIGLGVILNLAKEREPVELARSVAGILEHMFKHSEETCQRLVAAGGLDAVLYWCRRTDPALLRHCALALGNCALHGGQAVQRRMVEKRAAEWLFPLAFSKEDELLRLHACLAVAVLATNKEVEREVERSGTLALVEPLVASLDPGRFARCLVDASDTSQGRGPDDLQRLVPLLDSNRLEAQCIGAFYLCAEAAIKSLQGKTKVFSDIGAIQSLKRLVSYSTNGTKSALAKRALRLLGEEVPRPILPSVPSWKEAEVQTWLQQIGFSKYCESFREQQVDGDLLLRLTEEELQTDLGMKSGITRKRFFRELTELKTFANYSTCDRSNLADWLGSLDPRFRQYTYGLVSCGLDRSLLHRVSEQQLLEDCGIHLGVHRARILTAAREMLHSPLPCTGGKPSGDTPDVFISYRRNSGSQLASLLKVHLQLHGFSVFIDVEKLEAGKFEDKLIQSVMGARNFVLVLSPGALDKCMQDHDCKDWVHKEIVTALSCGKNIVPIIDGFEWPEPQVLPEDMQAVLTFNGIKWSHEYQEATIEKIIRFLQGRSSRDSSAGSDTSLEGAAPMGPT

Nc1nc(F)nc2c1ncn2[C@@H]1O[C@H](COP(=O)(O)O)[C@@H](O)[C@@H]1O
inactive: viability ([1]; at 0.0195 µM, OCI-P5x cells, without rucaparib) 108% | viability ([1]; at 0.0781 µM, OCI-C5x cells, with rucaparib 10 µM, 100% = cells with rucaparib alone) 101% | viability ([1]; at 0.0781 µM, OCI-C5x cells, without rucaparib) 112% | viability ([1]; at 0.0781 µM, OCI-P5x cells, with rucaparib 20 µM, 100% = cells with rucaparib alone) 109% | viability ([1]; at 0.0781 µM, OCI-P5x cells, without rucaparib) 110% | viability ([1]; at 0.313 µM, OCI-P5x cells, with rucaparib 20 µM, 100% = cells with rucaparib alone) 106% | viability ([1]; at 0.313 µM, OCI-P5x cells, without rucaparib) 107% | viability ([1]; at 1.25 µM, OCI-P5x cells, with rucaparib 20 µM, 100% = cells with rucaparib alone) 114% | viability ([1]; at 1.25 µM, OCI-P5x cells, without rucaparib) 111% | viability ([1]; at 5 µM, OCI-P5x cells, with rucaparib 20 µM, 100% = cells with rucaparib alone) 106% | remaining NAD [2] 10 nM | luciferase signal [3] 52 AU
active: viability ([1]; at 0.313 µM, OCI-C5x cells, with rucaparib 10 µM, 100% = cells with rucaparib alone) 87.1% | viability ([1]; at 0.313 µM, OCI-C5x cells, without rucaparib) 98.3% | viability ([1]; at 1.25 µM, OCI-C5x cells, with rucaparib 10 µM, 100% = cells with rucaparib alone) 82.9% | viability ([1]; at 1.25 µM, OCI-C5x cells, without rucaparib) 78% | viability ([1]; at 5 µM, OCI-C5x cells, with rucaparib 10 µM, 100% = cells with rucaparib alone) 58.5% | viability ([1]; at 5 µM, OCI-C5x cells, without rucaparib) 59.8% | viability ([1]; at 5 µM, OCI-P5x cells, without rucaparib) 78.1%
